Experimental data published in ChEMBL document CHEMBL3988442, “University of Dundee, Small-Polar-MMV Screening Library” (2021).

These molecules were tested against T1, Aspartate--tRNA(Asp/Asn) ligase (Mycobacterium tuberculosis (strain ATCC 25618 / H37Rv)) (UniProt P9WFW3) (assay: Assay for Asp RNA synthetase-1 from Mycobacterium tuberculosis). Settings: 30 µM.
T1 sequence (whole entry): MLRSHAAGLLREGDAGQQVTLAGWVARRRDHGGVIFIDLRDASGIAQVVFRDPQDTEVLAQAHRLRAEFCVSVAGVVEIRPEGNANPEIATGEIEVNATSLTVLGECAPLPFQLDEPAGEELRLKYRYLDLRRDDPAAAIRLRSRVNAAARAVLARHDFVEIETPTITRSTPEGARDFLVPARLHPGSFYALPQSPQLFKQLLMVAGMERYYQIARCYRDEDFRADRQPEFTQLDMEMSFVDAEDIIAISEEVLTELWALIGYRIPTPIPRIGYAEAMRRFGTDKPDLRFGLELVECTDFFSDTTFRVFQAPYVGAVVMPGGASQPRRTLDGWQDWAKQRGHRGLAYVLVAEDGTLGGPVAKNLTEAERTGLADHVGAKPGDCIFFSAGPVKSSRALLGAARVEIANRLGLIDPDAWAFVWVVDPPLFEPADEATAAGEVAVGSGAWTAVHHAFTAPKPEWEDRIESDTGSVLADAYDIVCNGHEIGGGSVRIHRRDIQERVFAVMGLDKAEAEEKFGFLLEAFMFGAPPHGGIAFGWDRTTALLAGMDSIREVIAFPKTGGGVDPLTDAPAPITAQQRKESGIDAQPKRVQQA
Format: functional
Design: scale not given: in the data most compounds retested in dose-response had high values
Molecule `CCOc1cccc(CNC(=O)NCC(O)c2cccc(F)c2)c1` (stereo not given) has a Percent Effect of 9.63%.
For `COCCN1CCN(C(=O)c2cc(C(C)C)on2)[C@H]2CS(=O)(=O)C[C@H]21`, the Percent Effect was -3.12%.
`COc1cc2nc3n(c(=O)c2cc1OC)CCN(C(C)=O)CC3` gave a Percent Effect of -0.551%.
Molecule `CCN1CCC(NC(=O)CN2CCCC2Cn2nc(C)cc2C)CC1` (stereo not given) has a Percent Effect of -0.781%.
`O=C(NCc1ccccn1)N(Cc1ccc(F)cc1F)C1CC1` was tested, and the Percent Effect was -1.6%.
Molecule `Cc1nc(CN2CCOC(CNc3cccnn3)C2)oc1C` (stereo not given) has a Percent Effect of -4%.
`Cc1cc(CN2CCc3nn(C)c(=O)cc3C2)on1` showed a Percent Effect of 46.2%.
For `Cc1ccc2c(c1)CN(C(=O)C1CCCCC1)C(CN(C)C)CO2` (stereo not given), the Percent Effect was 1.26%.
With `Cc1cc2c(cc1C(=O)N1CC[C@H](CO)[C@@H](O)C1)OCCO2` the Percent Effect was -0.915%.
`CCS(=O)(=O)N1C[C@H]2CCC[C@@]2(COc2ccccn2)C1` was tested, and the Percent Effect was 3.6%.
Molecule `Cc1ccc(-n2nnc(CC(=O)N3CCOCC3)c2C)cc1` has a Percent Effect of 2.26%.
`O=C(c1cnc(-c2ccco2)s1)N1CCCC1Cn1cccn1` (stereo not given) gave a Percent Effect of -5.14%.
In the case of `CC1=N[C@@]2(CC[C@@H]3CN(S(=O)(=O)CC(C)C)C[C@@H]32)C(=O)N1CC(C)C`, the Percent Effect is reported as -0.749%.
For `Cc1csc(N2CCCN(C(=O)C(C(C)C)n3cncn3)CC2)n1` (stereo not given), the Percent Effect was -2.24%.
For `c1ncn(CC2CCCCN2Cc2csc(C3CCCC3)n2)n1` (stereo not given), the Percent Effect was -7.74%.
`CCNC(c1ccc(OC)cc1)c1cccnc1` (stereo not given) gave a Percent Effect of 1.53%.
For `CC(C)(C#N)C(=O)N1CCCC(c2cc(C(F)(F)F)[nH]n2)C1` (stereo not given), the Percent Effect was -1.34%.
`Cc1noc([C@H]2COC[C@H]3CN(C(=O)Cc4ccc(F)cc4)C[C@H]32)n1` was tested, and the Percent Effect was -3.45%.
Molecule `O=C(CCc1ccccc1)N1CCC(N2CCNC2=O)CC1` has a Percent Effect of 1.87%.
For `CCOCCN1CCN(Cc2cccc(C(=O)N(C)C)c2)CC1`, the Percent Effect was -3.67%.
In the case of `CN(Cc1cn2ccccc2c1C#N)C1CCCN(c2cccnn2)C1` (stereo not given), the Percent Effect is reported as 0.694%.
`COCCN1CCCC(O)(CN2CCN(c3ncccc3C)CC2)C1=O` (stereo not given) showed a Percent Effect of 5.57%.
`CCc1cc(C(=O)N2CCC(Nc3ccc(C)nn3)CC2)sc1C` was tested, and the Percent Effect was -2.1%.
Work on `O=C(N[C@@H]1CN(Cc2ccccc2)C[C@@H]2CCCO[C@@H]21)C1CC1` yielded a Percent Effect of 1.66%.
In the case of `Cc1ccc(CC(=O)N(C)CC2(O)CCN(c3ccccn3)C2)s1` (stereo not given), the Percent Effect is reported as 5.23%.
In the case of `Cc1nc(CNC(=O)NCC(O)c2ccc(F)c(F)c2)cs1` (stereo not given), the Percent Effect is reported as -2.91%.
With `O=C1CCC(C(=O)NCc2nn(-c3ccccc3)c3c2CCC3)CN1` (stereo not given) the Percent Effect was -2.23%.
With `O=C(NCCCN1CCCCC1)c1ccc(-n2ccc3ccccc32)s1` the Percent Effect was 5.58%.
Molecule `Nc1nccc(NCc2cc3n(n2)CCCN(C(=O)C2CCC2)C3)n1` has a Percent Effect of 0.0228%.
With `CC(NC(=O)NCCn1ccnc1)c1ccc2c(c1)NC(=O)CO2` (stereo not given) the Percent Effect was 0.942%.
With `CNc1cc(CCNC(=O)c2cccnc2)nc(-c2ccncc2)n1` the Percent Effect was -1.03%.
For `Cc1noc(CN(Cc2ccc3c(c2)OCO3)Cc2ccc(C)o2)n1`, the Percent Effect was 13.9%.
`Cc1nc(COC[C@@H]2CC[C@H]3[C@H](CCN3c3ncccn3)O2)cs1` gave a Percent Effect of 1.87%.
`CC(C)(C)c1nnc(CN2CCCC(c3cc(C(N)=O)[nH]n3)C2)o1` (stereo not given) gave a Percent Effect of -0.781%.
In the case of `CC(=O)Nc1nc(C2CCN(CC(N)=O)CC2)cs1`, the Percent Effect is reported as -7.79%.
`COCCc1noc(CN2CCOC(Cn3nc(C)cc3C)C2)n1` (stereo not given) gave a Percent Effect of -2.55%.
In the case of `Cc1cccnc1C(=O)N1CCCCC1c1[nH]ncc1S(C)(=O)=O` (stereo not given), the Percent Effect is reported as 5.01%.
`COc1ccccc1OCCN1CCCC(c2cc(C(N)=O)[nH]n2)C1` (stereo not given) showed a Percent Effect of 0.0735%.
In the case of `CC(=O)N1CCCC1c1nccc(C)n1` (stereo not given), the Percent Effect is reported as 0.191%.
With `Cc1noc2ncc(C(=O)N3CCCC3c3ccncc3)cc12` (stereo not given) the Percent Effect was -7.22%.
